GLS inh – blocks human kidney-isoform glutaminase activity. GLS enzymatic activity, qHTS titration. 410,000 tested, 0.21% active. O94925. AID 624170. Potency, µM (top dose mostly 45.5 µM), for the others: at the top dose activity change, negative = inhibition, actives largely listed as inhibitors; also: % is scaled to controls: 0 for no effect and ±100 for the full control effect
Target sequence (O94925 whole entry, looked up, canonical isoform): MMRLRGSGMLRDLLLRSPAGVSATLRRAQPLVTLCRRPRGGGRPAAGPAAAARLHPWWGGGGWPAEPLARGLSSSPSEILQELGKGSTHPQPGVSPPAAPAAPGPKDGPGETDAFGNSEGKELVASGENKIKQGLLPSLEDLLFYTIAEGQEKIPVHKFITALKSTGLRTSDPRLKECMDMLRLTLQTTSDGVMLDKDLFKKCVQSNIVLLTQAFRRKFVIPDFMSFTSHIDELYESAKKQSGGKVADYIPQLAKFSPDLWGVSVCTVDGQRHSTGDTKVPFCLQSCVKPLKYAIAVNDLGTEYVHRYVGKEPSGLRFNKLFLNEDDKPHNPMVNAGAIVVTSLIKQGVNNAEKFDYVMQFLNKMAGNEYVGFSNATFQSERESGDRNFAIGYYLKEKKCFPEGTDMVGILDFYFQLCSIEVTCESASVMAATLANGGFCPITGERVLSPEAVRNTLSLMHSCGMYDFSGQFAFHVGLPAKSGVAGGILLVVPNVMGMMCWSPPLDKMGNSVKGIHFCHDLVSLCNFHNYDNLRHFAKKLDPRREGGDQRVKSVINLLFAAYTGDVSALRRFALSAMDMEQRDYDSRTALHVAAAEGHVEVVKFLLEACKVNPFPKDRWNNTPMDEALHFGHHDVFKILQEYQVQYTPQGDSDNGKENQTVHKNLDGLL
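Glutamate formation by hKGA was monitored fluorometrically using coupled glutamate oxidase, HRP and Amplex Red. Substrate was added as 1 mM L-glutamine solution; incubation was 30 min at RT after an initial read.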
HP1b chromo inh – blocks HP1-beta chromodomain binding to methylated histone tails; P83916; AlphaScreen HP1-beta / biotin-H3K9me3 peptide binding; Potency, µM (top dose mostly 114 µM), for inactives: at the top dose activity change, negative = inhibition, actives largely listed as inhibitors; 390,000 tested, 0.56% active; AID 540317; also: nearly all actives have a fitted effect of over 70% in size
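AlphaScreen: HP1-beta (50 nM) preformed 30 min with biotin-H3(1-18)K9me3 peptide (50 nM) in PBS pH 7.4, 0.01% Tween-20. Compound added for 30 min at RT, then streptavidin donor/nickel chelate acceptor beads (10 ug/mL) for 30 min.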
BAZ2B block – BAZ2B (human) inhibition | AlphaScreen BAZ2B-H3K14Ac peptide displacement | Potency, µM (doses to about 114 µM), for inactives: at the top dose activity change, negative = inhibition, usual class: inhibitors | 360,000 tested, 4.4% active | AID 504333; also: % is scaled to controls: 0 for no effect and ±100 for the full control effect; nearly all actives have a fitted effect of over 60% in size
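In this displacement format the biotinylated H3(5-23) peptide acetylated at Lys14 serves as ligand at 50 nM, with BAZ2B at 50 nM in PBS pH 7.4 containing 0.01% Tween-20. Donor and acceptor beads are 10 ug/mL final.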
G9a inh – blocks human histone lysine methyltransferase G9a; G9a H3K9 monomethylation, AlphaScreen, 2 h; Potency, µM (doses to about 102 µM), without a hit: at the top dose activity, negative = inhibition, usual class: inhibitors; 350,000 tested, 8.8% active; AID 504332; also: % is scaled to controls: 0 for no effect and ±100 for the full control effect; nearly all actives have a fitted effect of over 75% in size
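Methyltransferase reactions run at room temperature for 2 h (20 nM enzyme, 500 nM biotin-H3K9 peptide, 20 uM SAM) after a 15 min compound preincubation; product detected by AlphaScreen beads and anti-H3K9me1 antibody.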
JMJD2A Tudor – blocks the human JMJD2A Tudor domain; O75164; AlphaScreen JMJD2A-Tudor / H3K4me3 peptide binding; Potency, µM (doses to about 114 µM), for inactives: at the highest dose activity change, negative = inhibition, most hits filed as inhibitors; 390,000 tested, 4.4% active; also: % is scaled to controls: 0 for no effect and ±100 for the full control effect; nearly all actives have a fitted effect of over 50% in size
Numbers without * were called inactive; ? = inconclusive; nt = no result given; ! = not confirmed by another sample; [ ] = dose if it differs, or a comment. Hits are enriched below; roughly 10% of the tested compounds scored in any of these assays. Calls follow the shape of the dose curve; as a rule, active = well fitted curve in the direction sought with a large enough effect; inconclusive = small, poorly fitted or top-dose-only effect, or another doubt; inactive = no such curve, though single readings can be large; an effect the other way counts as inactive or inconclusive. Potency is read from the fitted curve at half-maximal effect.

SMILES	GLS inh	HP1b chromo inh	BAZ2B block	G9a inh	JMJD2A Tudor
COC(=O)c1cc(-c2ccc(C)o2)nc2ccccc12	-4%	?	?	?	?
COCCNC(=O)c1cc2c(=O)n3cccc(C)c3nc2n1C	0%	38%	0%	28µM*	6%
O=C(Nc1ccc(N2CCCC2)c(Cl)c1)c1ccc([N+](=O)[O-])o1	4%	?	18µM*	25µM*	45µM*
N#Cc1c(N2CCN(C(=O)c3ccco3)CC2)nc(-c2ccccc2)c2c1CCCC2	0%	14%	-11%	-33%[59 µM]	-14%
O=C(NCC1CCCO1)C1CCN(CC2CCCCC2)CC1 (centres undefined)	9%	-18%	?	?	35µM*
N[C@@H](Cc1ccc(O)c(O)c1)C(=O)O	?	20µM*	nt	20µM*	40µM*
CN(C)c1cccc(/C=C(\C#N)c2ccccc2)c1	15%	21%	-36%	45µM*	-13%
COc1cc(C(=O)NNC(=S)NC(=O)c2ccc3c(c2)OCO3)cc(OC)c1OC	26%	1%	-4%	13µM*	-23%
O=C(CCc1n[nH]c(=O)[nH]c1=O)Nc1cccc([N+](=O)[O-])c1	0%	24%	nt	50µM*	?
COc1ccc(CCN(C)C(=O)c2ccc(S(=O)(=O)Nc3ccccc3C)cc2)cc1OC	-10%	16%	-5%	35%	-10%
CC(C)(C)c1ccc(OCCNC(=O)c2ncn[nH]2)cc1	0%	34%	11µM*	-5%	5%
O=c1[nH]c(/C=C/c2cccc([N+](=O)[O-])c2)c([N+](=O)[O-])c(=O)[nH]1	13%	-6%	13%	79µM*	-4%
Nc1ccccc1-c1n[nH]c(=S)s1	-4%	?	?	0.63µM*	28µM*
COc1ccccc1-c1nnc2sc(COc3ccc(F)cc3)nn12	14%	6%	-7%	1%[59 µM]	-9%
CCOc1ccc(NC(=O)Cn2c(CCC(=O)O)ccc2-c2ccc(C)cc2)cc1	17%	-1%	-32%	-36%[59 µM]	-18%
CC(=O)c1sc(Nc2ccccn2)nc1C	13%	28%	50µM*	-6%[59 µM]	10%
O=C(NCc1ccco1)c1cc2ccccc2c(=O)o1	-8%	13%	?	-50%	-35%
COc1ccc(NC(=O)C(Cc2ccccc2)NS(=O)(=O)c2ccc3c(c2)CCN3C(C)=O)cc1 (centres undefined)	0%	29%	nt	?	-8%
COc1cc(NC(=O)c2ccc(Cl)cc2)c(OC)cc1NC(=O)CN1CCCCC1	0%	?	40µM*	50µM*	-33%[11.4 µM]
Cc1nn(C)c(C(=O)Nc2ccc(Cl)c([N+](=O)[O-])c2)c1Cl	-2%	27%	5%	16µM*	-12%
Nc1nnnn1/N=C/c1ccccc1OCc1ccc(Cl)cc1	2%	24%	-1%	-7%[59 µM]	-9%
O=C(CC(Sc1ccc(Br)cc1)C(=O)O)c1ccc(Br)cc1 (centres undefined)	nt	nt	1%	25µM*	nt
CN(C)C(CNC(=O)c1ccc(Br)cc1)c1ccco1 (centres undefined)	-7%	26%	-17%	4%	-5%
Cc1nc(-c2ccc(S(=O)(=O)N3CCN(c4ccccc4)CC3)cc2)co1	13%	26%	-14%[57.1 µM]	-5%	-7%
CCS(=O)(=O)c1ccc2oc(Nc3cc(Cl)ccc3OC)nc2c1	0%	31%	5%	35µM*	7%
SMILES	GLS inh	HP1b chromo inh	BAZ2B block	G9a inh	JMJD2A Tudor
Cc1nn(Cc2ccc(F)cc2)c(C)c1NC(=O)c1nn(C)cc1Cl	-6%	40%	12%	-16%[59 µM]	2%
O=C(CSc1nccc(=O)[nH]1)N1CCN(c2ccccc2)CC1	0%	-3%	79µM*	nt	?
COCC(=O)OCC(=O)Nc1cc([N+](=O)[O-])ccc1Cl	15%	28%	-3%	7%	-11%
COc1cc(/C=N/N2CCN(C3c4ccccc4-c4ccccc43)CC2)cc(OC)c1O	13%	-11%	11µM*	1.6µM*	?
CCc1nnc(NC(=O)c2cc(C)nc3ccccc23)s1	2%	13%	-18%	?	-17%
COc1ccc(NC(=O)NCCc2c[nH]c3ccccc23)c(OC)c1	0%	3%	?	-19%	-24%
C=CCNCCOc1c(C)cc(C)cc1Cl	0%	36%	8%	-8%[59 µM]	-2%[57.1 µM]
O=C(N/N=C/c1ccc(-c2cccc(C(F)(F)F)c2)o1)c1cccc(F)c1	1%	4%	-6%	17%[59 µM]	-27%
Cc1nc(SCC(=O)N2CCN(c3ccccc3)CC2)n[nH]1	4%	-14%	-2%	40µM*	-2%
C=CCSc1nc2sc3c(c2c(=O)n1-c1ccccc1)CCN(C)C3	-9%	23%	?	14%[0.501 µM]	-35%
CCn1nccc1C(=O)Nc1ccc(Cl)cn1	3%	39%	25%	-12%	-14%
O=C(NCCn1c(C(F)(F)F)nc2cc(C(F)(F)F)ccc21)[C@H]1CCCN1c1nc(CN2CCCCC2)cs1	5%	33%	-30%	71µM*	-28%
CC(=O)NC(CCS(C)(=O)=O)C(=O)Nc1ccccc1 (centres undefined)	-6%	16%	-4%	-7%[59 µM]	-19%
Cc1ccc(-c2nc(CS(=O)(=O)CC(=O)Nc3cc(C)ccc3C)c(C)o2)cc1	7%	11%	-24%	-34%[59 µM]	-15%
CCOC(=O)C1CCCN(C(=O)CSc2ccccc2)C1 (centres undefined)	-4%	25%	3%	8%[59 µM]	0%
Cc1c(C(=O)OC2CCCC2)[nH]c2c1C(=O)CC(c1ccco1)C2 (centres undefined)	-4%	4%	?	?	?
S=c1ncc2[nH]c(=S)[nH]c2[nH]1	?	?	nt	nt	11µM*
OCCNC(=S)Nc1ccc2nsnc2c1	18%	40%	-5%	35µM*	-11%
O=C(Nc1cccc(S(=O)(=O)NC2=NCCCCC2)c1)C1COc2ccccc2O1 (centres undefined)	-16%	-16%	56µM*	50µM*	?
Cc1cc(C(=O)N/N=C/c2ccc([N+](=O)[O-])cc2)c2ccccc2n1	-2%	40%	28%	14%	-6%
Brc1ccc2[nH]c3nc(SCCN4CCOCC4)nnc3c2c1	21%	6%	-12%	40µM*	79µM*!
O=C(Nc1ccccc1Br)C1CC(=O)N(c2ccc3c(c2)OCCO3)C1 (centres undefined)	13%	10%	6%	79µM*	-16%
